Shown are actives, neighbours in structure and some others; about 2.2% of the full set was active somewhere.
SUMO Mot1 rescue: yeast Mot1-301 growth rescue at high temperature, primary screen, SUMOylation pathway inhibitor project, S. cerevisiae, ATP luminescence, 38.5C. S. cerevisiae Mot1-301 growth rescue; percent above DMSO median, 100 means doubled. growth rescue, % at 18.8 µM. 320,000 tested, 1% active;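 active means every valid replicate shows activation above 250% relative to neutral control wells; inactive means the rest, any valid replicate at or below 250%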;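 further: OY570 slx delta 5 strain wells were the positive control but not used for scaling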
JMJD2C inh: inhibitors of GASC-1 histone demethylase, primary screen, biochemical, fluorescence, DELFIA europium; 330,000 tested, 0.069% active; AID 2099, 2009; GST-JMJD2C(1-420) H3K9me3 demethylation; inhibition, % at 2.35 µM;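 active means more than half of a compound's replicate wells show inhibition beyond 50%, single wells judged on their own value; inconclusive means some, but no more than half, of replicates pass 50% inhibition; inactive means no replicate passes 50% inhibition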;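 further: signal counts dimethyl H3K9 product captured on neutravidin plate; 0% = median of DMSO wells and 100% = 0.3 times that DMSO median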
Target sequence (Q9H3R0 1-420 limits assumed): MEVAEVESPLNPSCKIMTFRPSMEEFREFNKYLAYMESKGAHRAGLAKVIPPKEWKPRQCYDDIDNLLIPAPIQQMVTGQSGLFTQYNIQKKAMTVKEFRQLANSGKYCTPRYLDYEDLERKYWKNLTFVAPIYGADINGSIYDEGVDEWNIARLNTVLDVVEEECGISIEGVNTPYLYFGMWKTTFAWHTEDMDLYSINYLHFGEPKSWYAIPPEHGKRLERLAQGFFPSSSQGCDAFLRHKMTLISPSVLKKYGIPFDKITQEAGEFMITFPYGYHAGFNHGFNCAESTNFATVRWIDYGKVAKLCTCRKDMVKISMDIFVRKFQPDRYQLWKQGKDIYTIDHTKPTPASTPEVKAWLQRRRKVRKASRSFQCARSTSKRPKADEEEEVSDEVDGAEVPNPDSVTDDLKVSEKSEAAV
PHOSPHO1 block: PubChem AID 1565; Phosphoethanolamine/phosphocholine phosphatase (Homo sapiens), Q8TCT1; recombinant PHOSPHO1, absorbance phosphatase assay; inhibition, % at 13.3 µM; 290,000 tested, 1.1% active; in the data active means inhibition above about 60%
PvdQ inh: P. aeruginosa PvdQ acylase inhibitors, primary screen, biochemical, fluorescence, plate reader and imaging, single point; PvdQ acylase [Pseudomonas aeruginosa LESB58]; inhibition, % at 10 µM; 340,000 tested, 0.063% active; AID 488965, 2010; purified PvdQ acylase; in the data active means inhibition above about 30%, passing the limit was not always enough; inconclusive means no clear call, values can overlap the other calls;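 further: 0% = vehicle neutral wells and 100% = reference inhibitor wells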
pCIP destab: p/CIP-EGFP fusion destabilizers, primary screen, fluorescence, F442A cells; 16 h; decrease of EGFP signal, % at 10 µM; 290,000 tested, 0.01% active; AID 1984, 2009;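 active means EGFP signal decrease of at least 30% at 10 µM or well 3 SD below plate mean, unless failing retest; inactive means the rest, including hits failing retest or dose response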
HDAC3 inh: HDAC3 deacetylase inhibitors, primary screen, biochemical, fluorescence, cell-free homogeneous | recombinant HDAC3, fluorogenic peptide/trypsin coupled | AID 2718, 2010 | 320,000 tested, 0.15% active | Histone deacetylase 3 (Homo sapiens), O15379 | inhibition, % at 8.3 µM; in the data active means inhibition above about 26%, passing the limit was not always enough; inconclusive means no clear call, values can overlap the other calls
Active calls of the source: *; i = inactive; ? = inconclusive; . = not tested or not shown; + = active, no number.

SMILES | SUMO Mot1 rescue | JMJD2C inh | PHOSPHO1 block | PvdQ inh | pCIP destab | HDAC3 inh
CCOc1cccc2sc(Cl)nc12 | 6 | 1 | 43 | -9 | -6 | -3
Cc1ccc(S(=O)(=O)N(C)Cc2ccccc2)cc1C(=O)N1CCCCC1 | 336* | -13 | 32 | 11 | -6 | -5
Nc1ncc(Br)cc1S(=O)(=O)NC1CCCCC1 | 9 | . | 72* | -10 | 2 | 4
O=C1NC2(CCCCC2)C(=O)N1Cc1ccc([N+](=O)[O-])cc1 | 0 | -1 | -4 | -8 | -1 | 4
O=C(c1ccccc1)c1ccc(OCCCN2CCCC2)cc1 | + | 0 | -8 | 4 | -7 | 4
NC(=O)c1c(NC(NC(=O)c2ccco2)C(=O)c2ccc(Cl)cc2)sc2c1CCCC2 (centres undefined) | -3 | 12 | 100* | -1 | -10 | 3
CN(C)CCCN(Cc1ccccc1)C(=S)Nc1cccc(C(F)(F)F)c1 | 2 | -16 | -11 | -14 | 0 | 9
CCn1c(NN)nc2sc3c(c2c1=O)CCC3 | -1 | 9 | 86* | -4 | -9 | 12
CCn1nc(C)c(C2C(C#N)=C(N)OC3=C2C(=O)CCC3)c1C (centres undefined) | -12 | 4 | -14 | -16 | -10 | 0
COc1cccc(CN(C)C(=O)COc2ccc(C(=O)c3ccc(Cl)cc3)cc2)c1OC | 3 | 5 | 15 | -5 | 3 | 3
C=CCn1c(SCCN2CCOCC2)nc2c1c(=O)[nH]c(=O)n2C | -18 | -9 | 33 | 5 | 2 | -2
CSCCC(NC(N)=O)C(=O)Nc1ccc(C)cc1 (centres undefined) | -15 | 2 | 63* | -12 | -7 | -7
Cc1cccc(-n2c(-c3ccco3)n[nH]c2=S)c1 | -8 | 5 | 4 | -4 | 0 | -13
Cc1cc(C(=O)CSc2nc3ccccc3[nH]2)c(C)n1C | 2 | -3 | 51 | -14 | -2 | 3
CC(Oc1ccc(Br)cc1)C(=O)NCC1(N2CCCCC2)CCCCC1 (centres undefined) | 44 | -14 | . | -12 | . | -1
CC(C)(C)OC(=O)NCCCC[C@H](NC(=O)c1[nH]cnc1C(=O)N[C@@H](Cc1ccccc1)C(=O)OCc1ccccc1)C(=O)OC(C)(C)C | 25 | . | . | -11 | . | 38*
CCOc1cccc(C(=O)N/N=C/c2coc3ccccc3c2=O)c1 | 0 | 3 | 19 | -14 | -19 | .
CCCCC(=O)NC(=S)NNC(=O)CC#N | -3 | 6 | 95* | -11 | -14 | 2
O=C(Nc1nccs1)c1nc(-c2ccccc2)n(-c2ccccc2)n1 | 314* | -1 | 3 | -12 | -8 | 2
CCC(C)C(=O)Nc1nc(C)c(-c2csc(Nc3cc(OC)ccc3OC)n2)s1 (centres undefined) | 3 | 4 | 62* | -12 | 10 | 3
O=C(COC(=O)CSCC(=O)N1CCCCC1)Nc1ccc(Cl)cc1 | 338* | 5 | -11 | -11 | 3 | 5
CCn1c(-c2c[nH]c3ccccc23)n[nH]c1=S | -1 | -1 | 79* | -10 | 4 | 7
CCCC1COC(Cn2cncn2)(c2ccc(C)cc2)O1 (centres undefined) | 281* | 2 | 1 | -9 | -4 | 3
O=C(NCCc1ccccc1Cl)C1CCC(=O)N(Cc2cccc(C(F)(F)F)c2)C1 (centres undefined) | 7 | 8 | 38 | -2 | -10 | 4
Cc1ccc(C)c(C(=O)c2c(C)nc3sccn23)c1 | 4 | -2 | -11 | -3 | -7 | 6
SMILES | SUMO Mot1 rescue | JMJD2C inh | PHOSPHO1 block | PvdQ inh | pCIP destab | HDAC3 inh
C=CCC[C@@H](Cc1ccc(F)cc1)C(=O)OC[C@@H]1CCCN1C(=O)[C@@H](CC=C)CC(=O)N[C@@H](CO)Cc1ccccc1 | 57 | -10 | . | -17 | . | 35*
CCn1c(SCC(=O)Nc2c(C)n(C)n(-c3ccccc3)c2=O)nc2c1c(=O)n(C)c(=O)n2C | -9 | -23 | 64* | -9 | -6 | -1
O=C(O)c1ccccc1CSc1nc2ccccc2o1 | 320* | 1 | 75* | 5 | 1 | ?
CCN(C[C@H]1N[C@@](CC)(C(=O)OC)[C@H]2C(=O)N(Cc3ccccc3)C(=O)[C@@H]12)S(=O)(=O)c1ccc(F)cc1 | 4 | -7 | . | -17 | . | 4
Cc1nc2cc3nc(C)sc3cc2s1 | -26 | -4 | 68* | -4 | -21 | -2
CC(C)(C)NC(=O)CCN(/N=C/c1ccccc1)C1=NS(=O)(=O)c2ccccc21 | -7 | 18 | . | -10 | -9 | -1
CC1CCC2(CC1)NC(=S)N(C(C)(C)C)N2 (centres undefined) | -3 | -21 | -1 | 10 | -9 | 17
COc1cc2c(C(=O)Nc3ccc4c(c3)OCO4)cn(CC(C)C)c(=O)c2cc1OC | 343* | -18 | 11 | . | -3 | 4
COc1ccccc1NC(=S)NNC(=O)c1c(Cl)c(C)nn1C | -9 | 3 | -25 | -4 | -5 | 8
O=C(Nc1cccnc1)c1cccnc1Cl | 339* | 14 | -4 | -12 | 3 | -5
CCOC(=O)c1ccc(N2CN(CCc3ccccc3)CNC2=S)cc1 | -26 | -31 | -3 | 0 | 1 | -1
CCOc1ccc(-c2nnc(SCc3nnc(-c4ccccc4)o3)n2-c2ccccc2F)cc1 | 0 | 70 | 73* | -10 | -8 | -7
CCNC(=O)c1cc(S(=O)(=O)N2CCSCC2)ccc1OC | 38 | -16 | . | -2 | -8 | 7
CSc1ccc(CN2CCC(N3CC(C)OC(C)C3)CC2)cc1 (centres undefined) | 285* | 6 | 29 | -14 | -6 | -1
CCCCn1c(N)c(N(Cc2ccccc2OC)C(=O)C(C)Oc2ccc(Cl)cc2)c(=O)[nH]c1=O (centres undefined) | -10 | 12 | 63* | -2 | -12 | -4
CN1CCCN(C(=O)c2cccc3ccccc23)CC1 | 3 | 3 | . | -8 | -12 | -1
CC(=O)Nc1ccc(NC(=O)CS(=O)(=O)c2cn(CC(=O)N3CCC(C)CC3)c3ccccc23)cc1 | -10 | -3 | 35 | -18 | -4 | 1
NC(=O)COC(=O)c1ccc2c(c1)S(=O)(=O)c1ccccc1C2=O | -2 | 6 | 20 | -5 | -2 | -3
CC(C)(C)c1ccc(/C=N/Nc2ccc(C(=O)O)cc2)cc1 | -9 | 0 | -35 | -8 | 0 | 8
S=C(Nc1cccc2ccccc12)N1CCN(c2ncccn2)CC1 | . | 5 | 88* | 0 | 4 | -4
COc1ccccc1CNc1ncnc2sccc12 | -11 | -1 | 7 | -1 | -19 | -5
O=C(C(=O)N1CCCC1)c1c(-c2ccccc2)[nH]c2ccccc12 | -5 | 10 | 14 | -7 | -7 | -2
COc1cccc([C@@H]2CC=C(C(=O)O)[C@H](c3ccc(Br)cc3)N2S(=O)(=O)c2ccc(C)cc2)c1 | . | . | . | -9 | . | .
